From PubChem BioAssay come the findings set out here.

Unmarked numbers belong to inactive results.

This experiment is described as follows: PSAC antagonists in infected red cells, primary screen, cell-based, P. falciparum Indochina, OD700, 18 h (AID 1157). As to conditions: P. falciparum Indochina infected erythrocytes, osmotic lysis OD700, 18 h; higher = more signal, called active from +8 up or from −8 down.
In the case of `O=C1C2C=CC(C(O)Cc3ccccc3)N(n3cnnc3)C2C(=O)N1Cc1ccccc1` (stereo unspecified), the z-score was 0.587.
For the compound `CCCC[C@@H]1C[C@H]1[C@@H](NC(=O)c1ccco1)c1ccc(-c2ccccc2)cc1`, the z-score is -1.91.
Take `C[C@@]1([C@@H](NC(=O)c2ccc(-c3ccccc3)cc2)c2ccc(Cl)cc2)C[C@H]1C1CCCCC1`: the z-score is 1.11.
For `COC(=O)c1c(CC[C@@H](CO)NC(=O)NCCn2cc(C3(O)CCCC3)nn2)oc(C(C)=O)c1C(=O)OC`, the z-score is 0.533.
Next, `CC1(C)C2C=C(C(O)C3C=CC4C(=O)NC(=O)C4N3Nc3ccc(Cl)cc3Cl)C[C@@H]1C2` (stereo partly specified): 1.19.
For the compound `NC(=O)NCC#Cc1ccc2c(c1)[C@]1(C(=O)N2)[C@H](C(=O)Nc2nc3ccccc3s2)[C@H]2C(=O)O[C@H](c3ccccc3)[C@H](c3ccccc3)N2[C@@H]1c1ccccc1OCCO`, the z-score is -0.247.
As for `COC(=O)[C@@]1(Cc2ccc(F)cc2)[C@H]2c3cc(C(=O)N(C)C)n(Cc4cc(F)c(F)c(F)c4)c3C[C@H]2CN1C(=O)c1ccccc1`, the z-score is 1.16.
The same measure for `[N-]=[N+]=NCc1ccccc1[C@@H]1OC(c2ccc(OCCCO)cc2)=N[C@]1(Cc1ccccc1)C(=O)NCC(O)CO` (stereo partly specified): 0.123; for `COc1cc2c(cc1OC)CN(C(=O)[C@@H]1[C@H]3C(=O)O[C@H](c4ccccc4)[C@H](c4ccccc4)N3[C@H](c3ccc(O)cc3)[C@@]13C(=O)Nc1ccccc13)CC2`: -1.28.
Turning to `[N-]=[N+]=Nc1ccccc1[C@H]1OC(c2ccc(OCCCO)cc2)=N[C@@]1(CCS(=O)(=O)c1ccccc1)C(=O)NCC(O)CO` (stereo partly specified), the z-score was 2.09.
The same measure for `O=C1NC(=O)C2C1C=CC(C(O)c1cccs1)N2Nc1ccc(Cl)cc1Cl` (stereo unspecified): 1.34; for `C=CCNC(=O)[C@H]1[C@@H]2C(=O)O[C@@H](c3ccccc3)[C@@H](c3ccccc3)N2[C@@H](c2ccccc2OCCO)[C@]12C(=O)Nc1ccc(C#CCCO)cc12`: 0.982.
With `CC(C)C(CO)N1C(=O)[C@@H]2C3C(=O)OCCC/C=C\[C@H]3OC23C=CCN(CCN2CCOCC2)C(=O)[C@@H]13` (stereo partly specified), the z-score was 0.16.
On to `CC(=O)n1cc(C(O)C2C=CC3C(=O)N(c4ccccc4)C(=O)C3N2Nc2ccc([N+](=O)[O-])cc2)c2ccccc21` (stereo unspecified), for which the z-score is 0.954.
In the case of `CCOC(=O)C[C@H]1[C@H](OC(=O)c2ccc(C(=O)c3ccccc3)cc2)[C@@H](NC(=O)c2ccc3ccccc3n2)c2cc(OCCCO)ccc2N1C(=O)c1ccccc1`, the z-score is -0.232.
For `COc1ccc(C#Cc2ccc3c(c2)[C@]2(C(=O)N3)[C@H](C(=O)NC[C@H](O)c3ccccc3)[C@H]3C(=O)O[C@H](c4ccccc4)[C@H](c4ccccc4)N3[C@@H]2c2ccc(O)cc2)cc1`, the z-score was 0.909.
Consider `N#Cc1ccc(NN2C(C(O)C(c3ccccc3)c3ccccc3)C=CC3C(=O)N(c4ccccc4)C(=O)C32)cc1` (stereo unspecified), for which the z-score is 1.24.
With `Cc1ccccc1C(O)C1C=CC2C(=O)N(c3ccccc3)C(=O)C2N1Nc1ccc(C(C)C)cc1` (stereo unspecified), the z-score is 0.974.
With `CO[C@H]1O[C@H](CO)[C@@H](OC(=O)Nc2cccc(F)c2)[C@H](OC(=O)Nc2ccccc2)[C@@H]1OC(=O)Nc1ccccc1`, the z-score is 1.4.
Regarding `C=CCOC(=O)[C@H]1[C@@H]2C(=O)O[C@@H](c3ccccc3)[C@@H](c3ccccc3)N2[C@@H](c2ccc(OCCOC(=O)[C@H]3C[C@H]4C(=O)N[C@@H](CCCCNC(C)=O)C(=O)N4[C@H]3c3ccc(O)cc3)cc2)[C@]12C(=O)Nc1ccc(I)cc12`, the z-score was -0.214.
For `Cc1nc2cc(Br)ccc2c(=O)o1`, the z-score was -0.509.
Next, `CCCC[C@H]1OB(O)C[C@H]2C1=C(COC)Cn1c(=O)n(-c3ccccc3)c(=O)n12`: 0.0357; `COc1ccc([Si](C)(C)[C@@H]2[C@@H](CCO)O[C@]3(C(=O)N(Cc4ccc(N(C=O)c5ccccc5)cc4)c4ccccc43)[C@H]2C)cc1`: 1.7.
With `CC(C)[Si](C#Cc1ccc(Oc2ccccc2)cc1)(O[Si](C#Cc1ccc(Oc2ccccc2)cc1)(C(C)C)C(C)C)C(C)C`, the z-score is 1.39.
Regarding `CN1C=C(C(=O)OCCS(C)(=O)=O)C(C(=O)OCCS(C)(=O)=O)=CC(c2ccc(CO)cc2)=CC1C1CC1` (stereo unspecified), the z-score was 0.897.
In the case of `COc1ccc(CCNC(=O)[C@@]2(Sc3ccc(C)cc3)CC(=O)N(C(C)C)[C@@H]2c2ccc(CO)cc2I)cc1`, the z-score is -0.135.
